# ± gives the standard deviation of the averaged measurements.
# How the values were obtained:
# Assay in all cases: promoter activity interaction Z-score (Lux/OD deviation from empty-vector control); higher = stronger promoter induction by the compound
# [1] = system: E. coli BW25113 acrABp lux reporter
# In short: (§1)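 Wild-type E. coli BW25113 and three single-gene deletion strains, each carrying a low-copy luxCDABE promoter reporter, were grown at 37°C in 40 µl LB Lennox per well of a 384-well plate. Every compound was applied at four 1:2 dilutions in biological duplicates, and OD600 and luminescence were read every 30 min for 12 h. Integration covered 0–8 h for wild type and 1–9 h for deletion strains, and wells under 10% of the median growth value were removed. Scores are Z-transformed residuals of growth-normalised luminescence fitted against a control.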
# [2] = system: E. coli BW25113 marRABp lux reporter
# In short: as §1
# [3] = system: E. coli BW25113 micFp lux reporter
# In short: as §1
# [4] = system: E. coli BW25113 ompFp lux reporter
# In short: as §1
# [5] = system: E. coli BW25113 robp lux reporter
# In short: as §1
# [6] = system: E. coli BW25113 soxSp lux reporter
# In short: as §1
# [7] = system: E. coli BW25113 tolCp lux reporter
# In short: as §1
# [8] = 17 µg/ml, genetic background: wild type
# [9] = 17 µg/ml, genetic background: ΔmarA
# [10] = 17 µg/ml, genetic background: Δrob
# [11] = 17 µg/ml, genetic background: ΔsoxS
# [12] = 34 µg/ml, genetic background: wild type
# [13] = 34 µg/ml, genetic background: ΔmarA
# [14] = 34 µg/ml, genetic background: Δrob
# [15] = 34 µg/ml, genetic background: ΔsoxS
# [16] = 68.1 µg/ml, genetic background: wild type
# [17] = 68.1 µg/ml, genetic background: ΔmarA
# [18] = 68.1 µg/ml, genetic background: Δrob
# [19] = 68.1 µg/ml, genetic background: ΔsoxS
# [20] = 136.2 µg/ml, genetic background: wild type
# [21] = 136.2 µg/ml, genetic background: ΔmarA
# [22] = 136.2 µg/ml, genetic background: Δrob
# [23] = 136.2 µg/ml, genetic background: ΔsoxS
smiles,measurement,setting,value
C[C@]12CC[C@@H]3c4ccc(O)cc4CC[C@H]3[C@@H]1CC[C@@H]2O [Estradiol],promoter activity interaction Z-score,[1]; [8],0.298 ± 0.0088
same,promoter activity interaction Z-score,[1]; [9],-0.217 ± 0.5
same,promoter activity interaction Z-score,[1]; [10],-0.138 ± 0.15
same,promoter activity interaction Z-score,[1]; [11],-0.335 ± 0.57
same,promoter activity interaction Z-score,[1]; [12],0.101 ± 0.01
same,promoter activity interaction Z-score,[1]; [13],0.101 ± 1.4
same,promoter activity interaction Z-score,[1]; [14],-0.0321 ± 0.063
same,promoter activity interaction Z-score,[1]; [15],-0.0568 ± 0.0019
same,promoter activity interaction Z-score,[1]; [16],-0.0194 ± 0.39
same,promoter activity interaction Z-score,[1]; [17],1.6 ± 0.16
same,promoter activity interaction Z-score,[1]; [18],-0.247 ± 0.35
same,promoter activity interaction Z-score,[1]; [19],-0.0269 ± 0.066
same,promoter activity interaction Z-score,[1]; [20],0.225 ± 0.041
same,promoter activity interaction Z-score,[1]; [21],-0.22 ± 0.31
same,promoter activity interaction Z-score,[1]; [22],-0.28 ± 0.4
same,promoter activity interaction Z-score,[1]; [23],0.453 ± 0.73
same,promoter activity interaction Z-score,[2]; [8],0.0618 ± 0.2
same,promoter activity interaction Z-score,[2]; [9],-0.313 ± 0.021
same,promoter activity interaction Z-score,[2]; [10],-0.258 ± 0.042
same,promoter activity interaction Z-score,[2]; [11],-0.0159 ± 0.095
same,promoter activity interaction Z-score,[2]; [12],-0.352 ± 0.0081
same,promoter activity interaction Z-score,[2]; [13],-0.312 ± 0.088
same,promoter activity interaction Z-score,[2]; [14],-0.348 ± 0.044
same,promoter activity interaction Z-score,[2]; [15],0.0387 ± 0.037
same,promoter activity interaction Z-score,[2]; [16],-0.254 ± 0.14
same,promoter activity interaction Z-score,[2]; [17],-0.263 ± 0.18
same,promoter activity interaction Z-score,[2]; [18],-0.158 ± 0.23
same,promoter activity interaction Z-score,[2]; [19],-0.162 ± 0.022
same,promoter activity interaction Z-score,[2]; [20],-0.478 ± 0.16
same,promoter activity interaction Z-score,[2]; [21],-0.488 ± 0.082
same,promoter activity interaction Z-score,[2]; [22],-0.392 ± 0.36
same,promoter activity interaction Z-score,[2]; [23],0.155 ± 0.22
same,promoter activity interaction Z-score,[3]; [8],0.105 ± 0.31
same,promoter activity interaction Z-score,[3]; [9],-0.0854 ± 0.0072
same,promoter activity interaction Z-score,[3]; [10],-0.132 ± 0.0023
same,promoter activity interaction Z-score,[3]; [11],-0.254 ± 0.061
same,promoter activity interaction Z-score,[3]; [12],-0.221 ± 0.34
same,promoter activity interaction Z-score,[3]; [13],-0.0642 ± 0.01
same,promoter activity interaction Z-score,[3]; [14],-0.194 ± 0.16
same,promoter activity interaction Z-score,[3]; [15],0.292 ± 0.13
same,promoter activity interaction Z-score,[3]; [16],0.178 ± 0.23
same,promoter activity interaction Z-score,[3]; [17],0.0617 ± 0.15
same,promoter activity interaction Z-score,[3]; [18],-0.166 ± 0.3
same,promoter activity interaction Z-score,[3]; [19],0.179 ± 0.19
same,promoter activity interaction Z-score,[3]; [20],0.028 ± 0.51
same,promoter activity interaction Z-score,[3]; [21],0.118 ± 0.11
same,promoter activity interaction Z-score,[3]; [22],-0.079 ± 0.16
same,promoter activity interaction Z-score,[3]; [23],0.578 ± 0.0079
same,promoter activity interaction Z-score,[4]; [8],0.501 ± 0.11
same,promoter activity interaction Z-score,[4]; [9],-0.126 ± 0.37
same,promoter activity interaction Z-score,[4]; [10],-0.146 ± 0.11
same,promoter activity interaction Z-score,[4]; [11],0.0169 ± 0.25
same,promoter activity interaction Z-score,[4]; [12],-0.603 ± 0.43
same,promoter activity interaction Z-score,[4]; [13],-0.0141 ± 0.44
same,promoter activity interaction Z-score,[4]; [14],-0.554 ± 0.48
same,promoter activity interaction Z-score,[4]; [15],-0.0316 ± 0.18
same,promoter activity interaction Z-score,[4]; [16],-0.329 ± 0.44
same,promoter activity interaction Z-score,[4]; [17],0.821 ± 0.84
same,promoter activity interaction Z-score,[4]; [18],-0.486 ± 0.4
same,promoter activity interaction Z-score,[4]; [19],-0.581 ± 0.16
same,promoter activity interaction Z-score,[4]; [20],-0.397 ± 0.85
same,promoter activity interaction Z-score,[4]; [21],-0.336 ± 0.37
same,promoter activity interaction Z-score,[4]; [22],-0.534 ± 0.93
same,promoter activity interaction Z-score,[4]; [23],-0.638 ± 0.074
same,promoter activity interaction Z-score,[5]; [8],0.7215 ± 0.0031
same,promoter activity interaction Z-score,[5]; [9],0.25 ± 0.44
same,promoter activity interaction Z-score,[5]; [10],-0.0547 ± 0.13
same,promoter activity interaction Z-score,[5]; [11],0.453 ± 0.085
same,promoter activity interaction Z-score,[5]; [12],-0.0162 ± 0.89
same,promoter activity interaction Z-score,[5]; [13],-0.0102 ± 0.92
same,promoter activity interaction Z-score,[5]; [14],-0.0213 ± 0.28
same,promoter activity interaction Z-score,[5]; [15],0.926 ± 0.78
same,promoter activity interaction Z-score,[5]; [16],0.13 ± 0.81
same,promoter activity interaction Z-score,[5]; [17],1.9 ± 0.56
same,promoter activity interaction Z-score,[5]; [18],-0.509 ± 0.5
same,promoter activity interaction Z-score,[5]; [19],0.373 ± 0.42
same,promoter activity interaction Z-score,[5]; [20],0.104 ± 0.37
same,promoter activity interaction Z-score,[5]; [21],0.282 ± 0.21
same,promoter activity interaction Z-score,[5]; [22],-0.478 ± 0.3
same,promoter activity interaction Z-score,[5]; [23],0.863 ± 0.52
same,promoter activity interaction Z-score,[6]; [8],0.266 ± 0.12
same,promoter activity interaction Z-score,[6]; [9],0.0464 ± 0.17
same,promoter activity interaction Z-score,[6]; [10],-0.0494 ± 0.027
same,promoter activity interaction Z-score,[6]; [11],0.159 ± 0.028
same,promoter activity interaction Z-score,[6]; [12],-0.15 ± 0.012
same,promoter activity interaction Z-score,[6]; [13],0.102 ± 0.021
same,promoter activity interaction Z-score,[6]; [14],-0.334 ± 0.0093
same,promoter activity interaction Z-score,[6]; [15],0.0514 ± 0.057
same,promoter activity interaction Z-score,[6]; [16],-0.196 ± 0.013
same,promoter activity interaction Z-score,[6]; [17],0.057 ± 0.029
same,promoter activity interaction Z-score,[6]; [18],-0.104 ± 0.2
same,promoter activity interaction Z-score,[6]; [19],0.254 ± 0.52
same,promoter activity interaction Z-score,[6]; [20],-0.422 ± 0.035
same,promoter activity interaction Z-score,[6]; [21],-0.276 ± 0.077
same,promoter activity interaction Z-score,[6]; [22],-0.275 ± 0.2
same,promoter activity interaction Z-score,[6]; [23],-0.137 ± 0.099
same,promoter activity interaction Z-score,[7]; [8],0.895 ± 0.21
same,promoter activity interaction Z-score,[7]; [9],-0.343 ± 0.88
same,promoter activity interaction Z-score,[7]; [10],-0.103 ± 1
same,promoter activity interaction Z-score,[7]; [11],-0.491 ± 0.4
same,promoter activity interaction Z-score,[7]; [12],-0.0124 ± 0.71
same,promoter activity interaction Z-score,[7]; [13],-0.745 ± 0.26
same,promoter activity interaction Z-score,[7]; [14],-0.126 ± 1.3
same,promoter activity interaction Z-score,[7]; [15],0.321 ± 0.44
same,promoter activity interaction Z-score,[7]; [16],-0.293 ± 0.52
same,promoter activity interaction Z-score,[7]; [17],0.492 ± 0.095
same,promoter activity interaction Z-score,[7]; [18],0.143 ± 0.3
same,promoter activity interaction Z-score,[7]; [19],0.521 ± 0.57
same,promoter activity interaction Z-score,[7]; [20],0.506 ± 0.79
same,promoter activity interaction Z-score,[7]; [21],-0.446 ± 0.55
same,promoter activity interaction Z-score,[7]; [22],-0.721 ± 0.35
same,promoter activity interaction Z-score,[7]; [23],0.191 ± 0.75

# Reference: the supplement of paper PMC12282887
